# Screening data: PubChem, The Scripps Research Institute Molecular Screening Center
# DAX1 inh-1 = DAX1 (NR0B1) inhibitors, primary screen, cell-based, HEK293, Gal4-DAX1, luciferase luminescence | Nuclear receptor subfamily 0 group B member 1 (Homo sapiens), P51843 | HEK293 Gal4-DAX1 luciferase reporter | AID 504766, 2011 | 340,000 compounds, 0.99% hits | inhibition, % at 6.75 µM;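 active = inhibition above the mean over all tested compounds plus 3 SD, cut at about 4.2% in these data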;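 also: inhibition shows as a rise in luminescence from relieved DAX1 repression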
# Target sequence (P51843 207-470 limits assumed): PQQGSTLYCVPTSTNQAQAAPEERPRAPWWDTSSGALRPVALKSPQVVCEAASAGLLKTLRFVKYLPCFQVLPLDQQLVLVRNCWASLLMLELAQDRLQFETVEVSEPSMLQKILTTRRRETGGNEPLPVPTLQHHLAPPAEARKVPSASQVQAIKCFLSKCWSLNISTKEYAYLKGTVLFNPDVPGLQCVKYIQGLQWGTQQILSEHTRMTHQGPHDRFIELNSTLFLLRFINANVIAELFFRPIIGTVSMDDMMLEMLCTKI
# hcDAF12 agonist = H. contortus DAF-12 nuclear receptor activators, primary screen, cell-based, luminescence, HEK293, lit1-tk-luc reporter | HEK293 hcDAF-12 lit1-tk-luc reporter; 0% DMSO, 100% Δ7-dafachronic acid | activation, % at 6.8 µM | 370,000 compounds, 1.4% hits | AID 652067, 2013;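 active = activation above the mean of all tested compounds plus 3 SD, cut at about 5.5% in these data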
# hgDAF12 agonist = H. glycines DAF-12 receptor agonists, primary screen, cell-based, luminescence, HEK293, GAL4 fusion, UAS-luciferase. Nuclear hormone receptor DAF-12 (Heterodera glycines), GAL4 fusion. HEK293 GAL4-hgDAF12 UAS-luciferase reporter, agonist luminescence; normalized to butyrate control. activation, % at 6.8 µM. 370,000 compounds, 1.8% hits. AID 687014, 2013;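 active = activation above a cutoff set at the mean of all screened compounds plus 3 SD, cut at about 10% in these data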
# ssDAF-12 act = S. stercoralis DAF-12 nuclear receptor activators, primary screen, cell-based, luminescence, HEK293, GRIP1 co-expression, lit1-tk-luc; Nuclear hormone receptor DAF-12 (Strongyloides stercoralis); HEK293 ssDAF-12/GRIP1 lit1-tk-luc reporter; % of 3 µM dafachronic acid response; activation, % at 6.8 µM; 370,000 compounds, 1% hits;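 active = activation above the mean over all tested compounds plus 3 SD, cut at about 0.9% in these data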
# DAX1 inh-2 = DAX1 (NR0B1) inhibitors on StAR promoter, primary screen, cell-based, luminescence, SF-1 (NR5A1), full-length DAX-1. HEK293T StAR-luciferase reporter, SF-1/DAX-1 repression relief. AID 652010, 2013. 370,000 compounds, 1.1% hits. inhibition, % at 6.8 µM;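 active = inhibition above the mean over all tested compounds plus 3 SD, cut at about 3.6% in these data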;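 also: higher inhibition means more luminescence from relief of DAX-1 repression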
# Hits are given with their value; i = inactive; nt = no result given. Hits are enriched below; roughly 4.1% of the tested compounds scored in any of these assays.
SMILES,DAX1 inh-1,hcDAF12 agonist,hgDAF12 agonist,ssDAF-12 act,DAX1 inh-2
O=C(N/N=C/c1ccncc1)c1ccc2c(c1)OCO2,i,i,11,i,i
O=C(O)c1ccc(/C=N/N2CCN(c3ccccc3)CC2)cc1,5.4,i,i,i,i
O=C(CCN1C(=O)c2cccc3cccc(c23)C1=O)N1CCOCC1,i,i,13,i,i
CC(C)(C)c1cc(NCCCn2ccnc2)n2ncc(-c3ccccc3)c2n1,nt,i,11.7,i,i
O=C(CCC1CCCC1)NCCCN1CCOCC1,i,i,i,i,i
CCOC(=O)[C@]12CCCC=C1N(Cc1cccc3ccccc13)C(=O)[C@H](CC(=O)N1CCCCC1)C2,nt,i,i,i,i
NC(=O)c1ccccc1NC(=O)/C=C/c1cccc(Cl)c1,i,i,i,i,i
C#CCN1C(=O)S/C(=C/C=C/c2ccc(N(C)C)cc2)C1=O,i,i,12.7,i,i
COC(=O)c1ccc(NC(=O)COC(=O)C2CC(=O)N(Cc3ccccc3)C2)cc1 (stereo unspecified),4.2,i,i,i,i
CCCc1nnn(S(=O)(=O)c2ccc([N+](=O)[O-])cc2)c1CCC,5.0,i,i,i,i
CN(C)/C=C/C(=O)c1cccc(Oc2ncccn2)c1,4.6,i,i,i,i
CCOC(=O)c1c(N/N=C/c2cccnc2)n[nH]c1C,5.3,i,i,i,i
Cc1cc2nncn2c2ccccc12,i,i,i,i,i
CN(C)c1ccc(P(=O)(Nc2cccc(C(F)(F)F)c2)N2CCOCC2)c(NC(=O)c2cccs2)c1 (stereo unspecified),i,i,i,1.4,i
CCCCN(C)C(=O)Cn1c(=O)oc2cc(S(=O)(=O)N3CC(C)CC(C)C3)ccc21 (stereo unspecified),5.7,i,i,i,i
O=C(N/N=C\c1ccc2c(c1)OCO2)c1cncc(Br)c1,i,i,i,i,i
Cc1ccc(C(=O)Nc2nnc(-c3ccc(C(C)(C)C)cc3)s2)cc1,i,i,i,i,i
Cc1cccc(N2CCN(C(=O)c3cccc(S(=O)(=O)N4CCOCC4)c3)CC2)c1C,i,i,i,i,i
Clc1cccc(Cc2c(-c3ccco3)nc3c4ccccc4ccn23)c1,nt,i,i,i,i
CC1(C)C2CCC1(C(=O)O)c1nc3ccccc3nc12 (stereo unspecified),4.8,i,i,i,i
CCC(C)(C)NC(=O)C1CCN(c2nc(OC)nc(OC)n2)CC1,6.1,i,i,i,i
O=C(CCc1ccccc1)Nc1ccccc1,i,i,i,i,i
O=C1CCC[C@H]2C[C@H](NCCc3ccncc3)CC[C@]23CCCN13,nt,i,i,i,nt
Cc1ccc(S(=O)(=O)N2C=C(c3ccccc3)c3ccccc3-c3ccccc32)cc1,nt,i,i,i,nt
CCc1ccc(/C=C/C(=O)NC2=NCCS2)cc1,nt,i,i,i,nt
SMILES,DAX1 inh-1,hcDAF12 agonist,hgDAF12 agonist,ssDAF-12 act,DAX1 inh-2
CCOC(=O)CN1C(=O)/C(=C/c2ccccc2Br)Oc2ccccc21,i,5.6,i,i,i
CC(=O)c1cc2c(cc1NS(=O)(=O)c1ccc(C)cc1)OCCO2,i,i,i,i,i
Cc1cccc(NC(=O)c2ccccc2O)c1C,i,i,i,i,i
COc1ccc(CNC(=S)NC(C)CCc2ccccc2)cc1 (stereo unspecified),i,i,i,i,i
CCCC(=O)N1CCC1(C)C(=O)Nc1cc(-c2ccccc2)nn1C (stereo unspecified),nt,i,11.7,i,3.9
C/C(CC(=O)Nc1ccc(Br)cc1)=N\NC(=O)c1cccc(O)c1,5.7,i,i,i,i
O=c1[nH]c2ccccc2c2ccc(Cl)cc12,i,i,i,i,i
O=C(NCCN1CCC(n2c(=O)[nH]c3cc(Cl)ccc32)CC1)c1ccc(F)cc1,nt,i,i,i,i
COc1ccccc1Cc1c(-c2ccco2)nc2c3ccccc3ccn12,nt,5.7,i,i,i
N/C(=N\OC(=O)c1cc(Cl)ccc1Cl)c1cccnc1,i,6.3,i,i,i
CC(c1ccccc1)c1nnc(N)s1 (stereo unspecified),4.7,i,i,i,i
COCCCNC(=O)C[C@H]1C[C@@]2(C(=O)OC)C(=C[C@H](C(C)C)O[C@@H]2C2CC2)N(CCc2ccc(OC)c(OC)c2)C1=O,nt,i,i,i,i
COC(=O)[C@@]12C[C@@H](CC(=O)NCCCN3CCCC3=O)C(=O)N(CCc3ccc(OC)c(OC)c3)C1=CCC(C)(C)C2,nt,i,i,i,3.8
O=c1cc(CN2CCN(c3ccccn3)CC2)nc2sccn12,i,5.7,i,i,i
Cc1cccc(NC(=O)c2cc([N+](=O)[O-])ccc2Cl)c1O,i,6.3,i,i,i
O=C(NC1CCCCN(Cc2ccc(Cl)cc2)C1=O)c1cccc([N+](=O)[O-])c1 (stereo unspecified),nt,i,i,i,i
Nc1cc2ccccc2oc1=O,i,i,i,i,i
CCOC(=O)c1cc(-c2ccccc2)n(CC(=O)Nc2ccc(OC)cc2)c1C,i,i,i,i,i
CC1=C(C(=O)c2ccccc2)C(c2ccc(OC(F)F)cc2)NC(=S)N1 (stereo unspecified),i,i,i,i,i
O=C(Oc1ccc(-c2nnco2)cc1)N(c1ccccc1)c1ccccc1,i,i,i,i,i
COc1cccc2c1C(=O)c1c(O)c3c(c(O)c1C2=O)C[C@@](O)(C(=O)CO)C[C@@H]3O[C@H]1C[C@H](N)[C@H](O)[C@H](C)O1,i,i,i,2.2,i
O=C(CCCC(=O)c1ccc(O)cc1)c1ccc(O)cc1,i,i,11,i,i
CCC(=O)Nc1ccc2c(c1)C(=O)N(C)[C@@H]1CC[C@@H](CC(=O)NCc3ccc(OC)cc3)O[C@H]1CO2,nt,i,i,i,i
CN(C(=O)CCn1nnc(-c2cccs2)n1)C1CCCCC1,nt,i,i,i,i
COc1cc2c(cc1OC)CN(C1CCC(C)CC1)CC2 (stereo unspecified),i,i,i,i,i
SMILES,DAX1 inh-1,hcDAF12 agonist,hgDAF12 agonist,ssDAF-12 act,DAX1 inh-2
Cn1c(=O)c2c(nc(SCCN3CCOCC3)n2Cc2ccccc2Cl)n(C)c1=O,i,i,i,i,i
CCN=c1scc(-c2ccccc2)n1/N=C/c1ccccn1,i,nt,nt,nt,nt
COC(=O)[C@]1(Cc2ccccc2)N[C@H](CN(C)C(=O)c2ccc(F)cc2)[C@@H]2C(=O)N(C)C(=O)[C@@H]21,i,i,i,i,i
COc1ccc(/C=C2\SC(=O)N(CCNC(=O)CN3C(=O)NC4(CCCC4)C3=O)C2=O)cc1,i,i,i,i,4.2
O=C(NCC1CCN(C(=O)C(=O)c2cc3ccccc3o2)CC1)c1ccc2c(c1)OCC2,nt,i,i,i,i
Cc1nn2c(-c3ccc(F)cc3)ccnc2c1Br,i,i,i,i,i
